In PubChem BioAssay (NCI) one finds growth data, which are given here for 14 compounds.

Some test systems named below: SK-MEL-2 melanoma; EKVX NSCLC; SN12C renal; UO-31 renal; TK-10 renal; ACHN renal; CAKI-1 renal; A498 renal; CCRF-CEM leukemia; MOLT-4 leukemia.
Holding throughout (test): NCI-60 one-dose screen, 48 h (100 = growth as untreated, 0 = no growth, -100 = all killed)
Holding throughout (details): 10 µM unless noted

Each structure is given as a SMILES string. Compounds without any hit were thinned out: in the full panel of roughly 83,000, 20% have a hit.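 The test compound was applied at a single concentration to cells in 96-well plates for 48 hours, and percent growth was recorded.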 Values without a mark were called inactive. Activity calls are given as the source filed them. The calls were made as follows: active = growth percent below 10; inactive = the rest.

With `Nc1c2c(nc3ccc(Br)cc13)CC(c1ccccc1)CC2=O` (stereo not given), the growth with SK-MEL-2 melanoma is 59.2%; in the assay on EKVX NSCLC, 27.2%; with SN12C renal, 51.3%; in the assay on UO-31 renal, 53.1%; with TK-10 renal it was 85.7%; with ACHN renal, 57.7%. Moreover, the growth in the assay with CAKI-1 renal was 47.2%; in the assay on A498 renal, 1.16% (active); with CCRF-CEM leukemia, 19.7%; in the assay with MOLT-4 leukemia, 29.3%.
On to `Brc1cnc2[nH]cc(-c3nnc(-c4ccccc4)o3)c2c1`, for which the growth in the assay with SK-MEL-2 melanoma is 73.3%; in the assay on EKVX NSCLC it was 31.4%; in the assay with SN12C renal it was 79.9%; with UO-31 renal it was 45.2%; in the assay with TK-10 renal, 58.9%; with ACHN renal, 28.9%. In addition, the growth is 34.2% with CAKI-1 renal, 47% in the assay on A498 renal, 102% in the assay with CCRF-CEM leukemia and 74.3% in the assay on MOLT-4 leukemia.
Regarding `Nc1ncnc2nc(Br)[nH]c12`, the growth with SK-MEL-2 melanoma is 102%; in the assay with EKVX NSCLC, 105%; in the assay on SN12C renal, 100%; in the assay on UO-31 renal, 101%; with TK-10 renal, 96.2%; in the assay with ACHN renal it was 98.7%. Also, the growth is 93% in the assay with CAKI-1 renal, 98.1% in the assay with A498 renal, 94.3% in the assay with CCRF-CEM leukemia and 96.1% in the assay with MOLT-4 leukemia.
In the case of `Cc1ccc(-c2nc3ccc(Cl)cc3c(=O)n2N2C(=O)CSC2c2ccccc2Cl)cc1` (stereo not given), the growth in the assay with SK-MEL-2 melanoma was 96.2%; in the assay with EKVX NSCLC it was 60%; with SN12C renal, 69%; in the assay on UO-31 renal, 67.2%; with TK-10 renal it was 74.6%; in the assay on ACHN renal, 26.4%. For the same compound, the growth in the assay on CAKI-1 renal was 60.3%; in the assay on A498 renal, 84.8%; in the assay on CCRF-CEM leukemia, 74.8%; in the assay on MOLT-4 leukemia, 82.7%.
Turning to `CCCCCCCC(=O)SCC/C=C/[C@@H]1CC(=O)NCc2cccc(n2)CN(Cc2ccc3ccccc3c2)CC(=O)N[C@@H](C(C)C)C(=O)O1`, the growth is 56.5% in the assay with SK-MEL-2 melanoma; 53.9% in the assay on EKVX NSCLC; 57.1% in the assay with SN12C renal; 36.4% with UO-31 renal; 21.6% in the assay on TK-10 renal; 34.7% in the assay on ACHN renal. Also, the growth with CAKI-1 renal is 35.8%; in the assay on A498 renal, 0.931% (active); in the assay with CCRF-CEM leukemia it was 15.6%; in the assay on MOLT-4 leukemia, 2.35% (active).
Regarding `O=C1NC(c2ccc(Cl)c(Cl)c2)=C/C1=C\c1ccccc1`, the growth in the assay on SK-MEL-2 melanoma is 107%; in the assay on EKVX NSCLC, 70.8%; with SN12C renal, 71.8%; in the assay with UO-31 renal, 29.2%; in the assay on TK-10 renal, 100%; in the assay on ACHN renal, 4.37% (active). Further, the growth in the assay with CAKI-1 renal was 49.3%; with A498 renal it was 105%; in the assay with CCRF-CEM leukemia, 45.8%; with MOLT-4 leukemia, 53.9%.
As to `Cc1ccc(N(CC(=O)Nc2ccc(S(=O)(=O)N3CCC(N4CCCC4)CC3)cc2)S(=O)(=O)c2ccc(Cl)cc2)cc1`, the growth is 91.9% with SK-MEL-2 melanoma; 70.1% with EKVX NSCLC; -35.7% (active) in the assay on SN12C renal; 38.1% in the assay with UO-31 renal; 112% in the assay on TK-10 renal; -38.4% (active) with ACHN renal. In addition, the growth with CAKI-1 renal is 18.2%; in the assay on A498 renal, 65.6%; in the assay with CCRF-CEM leukemia, 3.02% (active); with MOLT-4 leukemia, 2.28% (active).
As to `CC(=O)n1c(/C(C#N)=C/c2ccc(N(C)C)cc2)cc2ccccc21`, the growth with SK-MEL-2 melanoma was 47.9%; in the assay with EKVX NSCLC, 36.8%; with SN12C renal it was 42.9%; with UO-31 renal, 52.6%; in the assay with TK-10 renal it was 91.3%; with ACHN renal, 47.5%. Further, the growth in the assay with CAKI-1 renal is 37.7%; in the assay on A498 renal it was 2.85% (active); in the assay on CCRF-CEM leukemia, 21.1%; in the assay on MOLT-4 leukemia, 33.1%.
For the compound `N=c1c(S(=O)(=O)c2ccccc2)cc2c(=O)n3ccccc3nc2n1C1CCCC1`, the growth in the assay with SK-MEL-2 melanoma was 104%; in the assay with EKVX NSCLC, 78.1%; in the assay with SN12C renal, 87.2%; in the assay on UO-31 renal, 50.9%; in the assay on TK-10 renal, 82.5%; with ACHN renal, 86%. Further, the growth with CAKI-1 renal was 64.6%; in the assay with A498 renal it was -1.39% (active); in the assay with CCRF-CEM leukemia it was 93.6%; with MOLT-4 leukemia, 82%.
Take `CC(=O)O[C@@H]1CCN2C(=O)N(C)c3ccccc3[C@@H]2C1`: the growth is 102% with SK-MEL-2 melanoma; 114% in the assay on EKVX NSCLC; 98.9% in the assay with SN12C renal; 94.5% in the assay with UO-31 renal; 99.6% in the assay on TK-10 renal; 98.6% in the assay with ACHN renal. The growth was 95.3% in the assay on CAKI-1 renal, 114% in the assay on A498 renal, 105% in the assay with CCRF-CEM leukemia and 99.6% in the assay with MOLT-4 leukemia.
As to `COc1cc2nc(Cl)nc(Nc3cccc(C(=O)/C=C/c4ccccc4)c3)c2cc1OC`, the growth with SK-MEL-2 melanoma was 86.8%; in the assay on EKVX NSCLC it was 81.5%; in the assay with SN12C renal it was 59.5%; in the assay with UO-31 renal it was 50.8%; with TK-10 renal, 143%; in the assay on ACHN renal, 13.7%. The growth with CAKI-1 renal was 48.4%; in the assay with A498 renal, 90.6%; with CCRF-CEM leukemia, 28.9%; in the assay with MOLT-4 leukemia, 34.5%.
With `COc1cnc2c(c1)C(=O)c1c-2n(CCCNCCN2CCOCC2)c(=O)c2cc([N+](=O)[O-])ccc12`, the growth is 19% with SK-MEL-2 melanoma; 15.8% with EKVX NSCLC; 4.54% (active) with SN12C renal; -85.8% (active) in the assay on UO-31 renal; -0.695% (active) in the assay on TK-10 renal; -69.6% (active) with ACHN renal. Besides, the growth with CAKI-1 renal is -29.5% (active); in the assay with A498 renal, -86.7% (active); in the assay on CCRF-CEM leukemia, 2.23% (active); with MOLT-4 leukemia, -1.41% (active).
Regarding `C#CCC(C)(O)/C=C/C1=C(C)CCCC1(C)C` (stereo not given), the growth is 97.4% in the assay with SK-MEL-2 melanoma; 95.8% in the assay with EKVX NSCLC; 99.2% in the assay on SN12C renal; 91.3% in the assay on UO-31 renal; 96.7% in the assay on TK-10 renal; 97.3% in the assay with ACHN renal. Besides, the growth was 92.4% in the assay with CAKI-1 renal, 91.3% in the assay on A498 renal, 101% in the assay on CCRF-CEM leukemia and 101% with MOLT-4 leukemia.
On to `O=C1/C(=C\C(Cl)=C/c2ccc([N+](=O)[O-])cc2)SC(=S)N1CCc1ccc(O)cc1`, for which the growth in the assay with SK-MEL-2 melanoma was 0.0993% (active); in the assay with EKVX NSCLC it was -43% (active); in the assay on SN12C renal, -9.23% (active); in the assay with UO-31 renal, -91.4% (active); with TK-10 renal, -32.7% (active); in the assay with ACHN renal it was -89.4% (active). Also, the growth with CAKI-1 renal is -70.5% (active); in the assay on A498 renal it was -27.5% (active); in the assay on CCRF-CEM leukemia, 8.16% (active); in the assay on MOLT-4 leukemia, 7.65% (active).
